# Only some compounds are listed: those with a hit (about 0.86% of all), similar ones and a draw of the others.
# TLR9-MyD88 block = blocks human TLR9 binding to MyD88; Q9NR96+Q99836; CHO BLA complementation TLR9-MyD88, CCF4 FRET ratio; inhibition, % at 4.98 µM; actives 0.21% (n = 340,000); AID 504734;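 active = inhibition above the mean over all tested compounds plus 3 SD, cut at about 21% in these data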;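 note: 0% = DMSO only wells and 100% = clavulanate BLA inhibitor control wells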
# IDE act = IDE (human) activation, cell-based; P14735; HEK cells, FAbeta-B cleavage, fluorescence polarization; 0% vehicle, 100% cell-free pure enzyme wells; activation, % at 5.96 µM; actives 0.073% (n = 340,000); AID 493087;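 active = activation above the mean of all tested compounds plus 3 SD, set per screening campaign, cut at about 17% in these data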
# IDE inh = inhibitors of human insulin-degrading enzyme in cells; HEK cells, FAbetaB cleavage, fluorescence polarization; actives 0.41% (n = 320,000); P14735; inhibition, % at 5.59 µM; AID 434962;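 active = percent inhibition above the average of all tested compounds plus 3 SD, set per screening campaign, cut at about 16% in these data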;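 note: IDE supplied by intact live HEK cells; FP after avidin binding of uncleaved biotin substrate so inhibition keeps polarization high; 0% = DMSO wells and 100% = 60 µM reference IDE inhibitor Ii1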
# NOD2-RIPK2 inh = NOD2-RIPK2 protein interaction inhibition. O43353. CHO BLA complementation NOD2-RIPK2, CCF4 ratio. inhibition, % at 4.98 µM. actives 0.38% (n = 360,000); in the data active = inhibition above about 21%;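 note: 0% = vehicle only and 100% = reference blocker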
# Target sequence (O43353 whole entry, looked up): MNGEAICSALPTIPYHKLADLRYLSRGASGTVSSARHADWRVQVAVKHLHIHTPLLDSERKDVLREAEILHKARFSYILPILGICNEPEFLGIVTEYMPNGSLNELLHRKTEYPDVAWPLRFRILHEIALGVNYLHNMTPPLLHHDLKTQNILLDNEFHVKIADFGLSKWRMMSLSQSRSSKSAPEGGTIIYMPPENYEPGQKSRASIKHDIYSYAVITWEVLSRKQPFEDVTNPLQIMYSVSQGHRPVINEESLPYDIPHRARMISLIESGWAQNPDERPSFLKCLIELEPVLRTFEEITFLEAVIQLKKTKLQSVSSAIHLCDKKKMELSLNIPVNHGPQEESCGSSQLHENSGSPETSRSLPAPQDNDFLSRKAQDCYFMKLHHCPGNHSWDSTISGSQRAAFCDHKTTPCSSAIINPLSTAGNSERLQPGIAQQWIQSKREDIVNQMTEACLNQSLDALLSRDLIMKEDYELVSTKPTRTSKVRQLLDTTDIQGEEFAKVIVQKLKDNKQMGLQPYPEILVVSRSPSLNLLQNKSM
# TLR4-MyD88 BLA = inhibitors of human TLR4-MyD88 binding; O00206+Q99836; HeLa CL3-4 TLR4/MyD88 BLA complementation, FRET ratio; inhibition, % at 8.4 µM; actives 0.18% (n = 200,000); in the data active = inhibition above about 25%;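 note: 0% = vehicle and 100% = reference inhibitor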
# NOD2-RIPK2 conf = NOD2-RIPK2 interaction inhibition confirmed; CHO cells, NOD2-RIPK2 BLA complementation, CCF4 FRET; shares compounds with NOD2-RIPK2 inh; actives 70% (n = 1,200); inhibition, % at 4.98 µM;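 active = mean inhibition across replicates above a set limit taken from the earlier primary screen, cut at about 21% in these data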;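 note: 0% = DMSO-only wells and the high end = clavulanate BLA-blocked wells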
# BLA counter = counter-screen for NOD2-RIPK2 interaction inhibitors: BLA reporter; shares compounds with NOD2-RIPK2 inh; CHO BLA reporter, CCF4 FRET ratio, counterscreen; inhibition, % at 4.98 µM; actives 57% (n = 1,200); AID 624371;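 active = mean inhibition above the low-control mean inhibition plus three low-control SD, cut at about 11% in these data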;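 note: 0% = DMSO only wells and 100% = clavulanate high control wells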
# * hit, by the source's call; . = no result shown.
SMILES,TLR9-MyD88 block,IDE act,IDE inh,NOD2-RIPK2 inh,TLR4-MyD88 BLA,NOD2-RIPK2 conf,BLA counter
CCCCNC(=O)C(C)N(CCN(C)C)C(=O)CCCN1C(=O)NC(c2ccc([N+](=O)[O-])cc2)C(C(=O)OCc2ccccc2)=C1C (stereo not drawn),0.5,-1.5,.,21.9*,.,2.1,-13.1
COc1ccc(-c2cc(C#N)nc(Oc3ccc(Cl)cc3)n2)cc1,-5.6,2.9,-2.6,-1.0,-7.6,.,.
CN(C)c1ccc(C=Cc2nccc3ccccc23)cc1,.,.,.,75.3*,.,36.8*,46.2*
CC(=O)N1CCN(c2ccnc3cc(Cl)ccc23)CC1,12.6,-17.8,9.2,3.1,.,.,.
CCNC(=O)C1(C)CCN1CCS(=O)(=O)c1ccc(C)cc1 (stereo not drawn),.,.,.,7.2,.,.,.
O=C(Nc1ccc(S(=O)(=O)N2CCOCC2)cc1)c1ccc([N+](=O)[O-])o1,10.1,8.6,-5.5,20.4,.,.,.
CC(=O)Oc1ccc2nc(/C=C/c3ccccc3)oc(=O)c2c1,-2.7,4.7,4.0,2.2,.,.,.
O=C1C(Cl)=C(Nc2ccc3cn[nH]c3c2)C(=O)c2ccccc21,3.2,-1.0,5.8,90.6*,.,79.0*,28.5*
NS(=O)(=O)c1ccc(N/C=C\C(=O)c2ccc3ccccc3c2)cc1,1.0,3.9,6.7,24.2*,1.7,4.4,11.8*
CCOc1c(Br)cc(Br)cc1/C=C1\SC(N)=NC1=O,4.4,3.3,.,32.2*,.,2.7,-3.5
C/C(=N\NC(=O)c1nnn(-c2nonc2N)c1COc1ccc(F)cc1)c1ccc(Cl)cc1,7.2,8.2,-0.4,-7.7,.,.,.
COc1ccc(NS(=O)(=O)c2cc([N+](=O)[O-])ccc2N/N=C\c2c(C)[nH]c3ccccc23)cc1,5.6,4.6,0.7,9.3,10.2,.,.
O=c1ccc2cc(O)c(O)cc2o1,8.6,11.0,5.8,22.8*,11.8,22.7*,36.5*
CCOC(=O)c1ccccc1NC(=O)Cn1cnc2c(cnn2-c2ccc(OC)cc2)c1=O,.,.,8.1,.,7.8,.,.
Cc1ccc(S(=O)(=O)c2nc(-c3ccccc3Cl)oc2N2CCN(C)CC2)cc1,-4.8,3.6,-0.2,6.8,.,.,.
Cc1cc(=O)[nH]c2cc(O)ccc12,-1.3,3.5,6.2,-6.9,4.0,.,.
Cc1c(Cl)cccc1NC(=S)NCc1ccc(Cl)cc1,-12.7,6.0,3.5,21.7*,1.3,-5.9,-3.4
Cc1ccc(OCC(=O)O/N=C(\N)c2cccc([N+](=O)[O-])c2)cc1C,-5.2,2.0,-0.1,-4.5,.,.,.
Cc1ccc(-n2c(O)c(/C=N/NC(=O)C3COc4ccccc4O3)c3ccccc3c2=O)cc1 (stereo not drawn),15.0,0.8,-2.6,11.2,9.4,.,.
COc1ccccc1N(C)S(=O)(=O)c1ccc(C(=O)OCC(=O)N2CCCCCC2)cc1,-4.7,-4.0,5.5,-4.2,-3.9,.,.
COc1ccccc1N1C(=O)C2C(C(=O)c3ccccc3)=NN(c3ccc(Br)cc3)C2C1=O (stereo not drawn),.,.,2.5,24.8*,.,80.7*,82.6*
Cc1cccc(C)c1NC(=O)C(c1cccc2ccccc12)n1c(=O)c(-c2cc3ccccc3[nH]2)nc2ccccc21 (stereo not drawn),.,.,.,42.0*,.,38.5*,64.5*
COc1ccc(N2CC(C(=O)Nc3cccc(C)n3)CC2=O)cc1 (stereo not drawn),-5.5,-4.2,-0.5,-4.2,-4.3,.,.
CNC[C@@H](Cc1ccccc1)NC[C@@H](CC1CCCCC1)NCCCc1ccccc1,-4.7,12.9,0.4,-4.3,.,.,.
CC(=O)Nc1cccc(N(C)S(C)(=O)=O)c1,5.1,3.7,1.9,-6.6,8.5,.,.
SMILES,TLR9-MyD88 block,IDE act,IDE inh,NOD2-RIPK2 inh,TLR4-MyD88 BLA,NOD2-RIPK2 conf,BLA counter
CNC[C@@H](CC1CCCCC1)NC[C@H](CC(C)C)NCCc1cccc(C(F)(F)F)c1,-5.2,21.4*,3.0,21.4*,.,27.6*,5.7
N#Cc1ccc(C(C(=O)NC2CCCCC2)n2c(=O)c(-c3cc4ccccc4[nH]3)nc3ccccc32)cc1 (stereo not drawn),.,.,.,53.5*,.,50.2*,71.1*
COc1ccc(CNC(=O)c2ccc(Cn3cc(Cl)cn3)o2)cc1,2.2,4.6,0.7,-13.4,.,.,.
O=C1OCCN1C(=O)[C@H]1[C@H](c2ccc(F)cc2)C(c2cccc(Cl)c2)=NN1c1ccc(Br)cc1,-12.8,-1.2,.,26.2*,.,14.7,48.1*
O=C(N/N=C/c1c(O)n(-c2ccccc2Cl)c(=O)c2ccccc12)C1COc2ccccc2O1 (stereo not drawn),14.1,8.5,0.2,22.6*,10.2,26.1*,39.3*
CC(C)CC(C(=O)OCC(=O)Nc1cccc(Cl)c1)N1C(=O)C2CC=CCC2C1=O (stereo not drawn),0.2,1.8,1.9,21.7*,6.8,-1.7,-3.0

# Assay outcomes (PubChem)
